The text below walks through data of PubChem BioAssay.

Activity calls are given as the source filed them.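 Rule for the calls, unless noted: active = visual image review flags a hit and inhibition of aggregation exceeds 20%; inconclusive = visual hit but inhibition at or below 20%; inactive = no hit on visual image review.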

A short description of assay [1]: inhibitors of TNFa-induced NFkB p65 translocation, primary screen, imaging, HUVEC, MLSMR starter and 10KST1 sets (AID 438;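 active = inhibition above 20% together with a positive visual image hit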;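 note: compound added about 3h40 before a 20 min TNFalpha stimulation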;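 for inhibition: signal is the nuclear over cytoplasmic p65 intensity ratio per well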). The settings on record: HUVEC TNFa-induced p65 nuclear translocation; cell count: measured here: nuclei count (cytotoxicity indicator), at 2.08 µM; inhibition: at 2 µM, stronger effect = higher value, 0% TNFa-plus-vehicle, 100% no-TNFa wells.
The nature of assay [2]: inhibitors of mutant huntingtin aggregation, primary screen, imaging, exon1htt(103Q)mCFP cells, high-content imaging (AID 483).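 For nuclei count: percent of the per-plate median nuclei count of sample wells.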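 Note: compound exposure lasted 3 days before fixation.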 The following applies: exon1htt(103Q)mCFP cell line, aggregate imaging, at 2 µM; inhibition of aggregation: stronger effect = higher value; nuclei count: measured here: cell count, toxicity.
A short description of assay [3]: inhibitors of E-selectin induction by TNFa, primary screen, imaging, HUVEC, immunofluorescence, MLSMR starter and 10KST1 sets (AID 487;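 active = visually confirmed hit in the image check and inhibition above 20%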;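 for inhibition: signal is fraction of cell area covered by stained E-selectin grains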;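 for nuclei count: 100% = median nuclei count of all wells on the same plate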). The settings on record: HUVEC TNFalpha-induced E-selectin immunofluorescence imaging, at 2 µM; inhibition: stronger effect = higher value; nuclei count: measured here: cell number, toxicity.
The target in assay [4] is Voltage-gated potassium channel subunit beta-2 (Rattus norvegicus) (UniProt P62483). Kind of assay: KvBeta enzyme negative modulators, primary screen, biochemical, NADPH fluorescence (AID 622;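 active = fluorescence slope higher than the sample average by over 3 SD, cut at about -0.22 in these data, passing the limit was not always enough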;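 note: slope of raw intensity against log time taken from 70 to 1610 s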). The settings on record: recombinant KvBeta, 4-cyanobenzaldehyde reduction, at 10 µM, stronger effect = higher value.
Assay [5] shares this target. Kind of assay: KvBeta positive modulators, primary screen, biochemical, NADPH fluorescence (AID 623;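 active = NADPH fluorescence slope more negative than the mean of all samples by about 3 SD, 99.7% confidence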;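 note: fluorescence intensity change per second fitted from 20 to 320 s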). The settings on record: Recombinant KvBeta, NADPH fluorescence decrease slope, 10 min; at 10 µM; stronger effect = lower value.
Assay [6] deals with Alpha-2C adrenergic receptor (Homo sapiens) (UniProt P18825). Kind of assay: modulators of alpha2C/GIRK thallium flux, primary screen, cell-based, HEK293 alpha2C/GIRK1/2 (AID 624;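 active = fluorescence slope after compound addition differing from the mean of all screened samples at 99.7% confidence, in either direction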;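 note: slope of fluorescence ratio to pre-addition baseline per second over 15 to 24 s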). The following applies: thallium flux BTC fluorescence, at 10 µM, actives lie on both sides.
A short description of assay [7]: inhibitors of Sendai virus-induced IRF3 signaling, primary screen, TLR/RLR signaling modifier project, cell-based, Sendai virus stimulus, luciferase, 10K MLSCN set (AID 602276;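 active = inhibition at or above 50% at 10 µM; inactive = inhibition below 50%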;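 note: firefly luciferase from ISG56 promoter only with Renilla not read in this screen; 0% = Sendai virus plus DMSO and 100% = medium plus DMSO without virus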). The settings on record: HEK293 RL24 IRF3 luciferase reporter, at 10 µM, stronger effect = higher value. (In general: In a reporter assay the amount or activity of a reporter protein is the signal.)
Assay [8] in a line: inhibitors of poly I:C-induced TLR3 signaling, primary screen, cell-based, poly I:C stimulus, luciferase, 10K MLSCN set (AID 602277;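 active = inhibition of the reporter signal at or above 50%; inactive = inhibition below 50%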). The following applies: HEK293-TLR3 RL24 IRF3 luciferase reporter, at 10 µM, stronger effect = higher value.

Alpha-2C adrenergic receptor (Homo sapiens), sequence (P18825 whole entry, looked up): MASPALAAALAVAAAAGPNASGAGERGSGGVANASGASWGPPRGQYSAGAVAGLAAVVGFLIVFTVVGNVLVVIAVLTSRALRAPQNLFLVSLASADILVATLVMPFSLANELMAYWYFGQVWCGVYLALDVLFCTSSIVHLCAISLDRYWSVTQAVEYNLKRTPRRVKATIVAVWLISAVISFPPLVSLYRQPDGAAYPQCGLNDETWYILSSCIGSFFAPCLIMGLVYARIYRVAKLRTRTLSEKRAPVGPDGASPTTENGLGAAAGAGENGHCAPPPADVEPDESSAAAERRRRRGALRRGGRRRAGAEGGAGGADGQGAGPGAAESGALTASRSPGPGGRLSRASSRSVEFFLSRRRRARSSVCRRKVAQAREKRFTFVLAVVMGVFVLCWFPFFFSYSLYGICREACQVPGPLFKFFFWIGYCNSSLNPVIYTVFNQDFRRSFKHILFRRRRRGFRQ
Voltage-gated potassium channel subunit beta-2 (Rattus norvegicus), sequence (P62483 whole entry, looked up): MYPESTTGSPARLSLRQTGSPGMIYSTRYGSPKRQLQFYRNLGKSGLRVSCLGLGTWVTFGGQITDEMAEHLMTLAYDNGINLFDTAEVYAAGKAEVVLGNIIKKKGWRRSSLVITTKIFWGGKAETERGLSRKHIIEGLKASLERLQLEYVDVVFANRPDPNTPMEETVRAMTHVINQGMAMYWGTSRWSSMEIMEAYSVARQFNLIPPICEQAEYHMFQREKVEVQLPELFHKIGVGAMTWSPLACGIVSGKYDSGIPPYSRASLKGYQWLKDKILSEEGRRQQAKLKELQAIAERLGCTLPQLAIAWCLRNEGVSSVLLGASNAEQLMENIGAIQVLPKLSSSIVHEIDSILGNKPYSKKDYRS

Broadly, the inhibition is the relative decrease from the control value, in per cent. As to `NS(=O)(=O)c1ccc(CCNC(=O)c2cccnc2)cc1`, the cell count in assay [1] amounted to 580. The inhibition in assay [1] is -8.3% (inactive); in assay [3] it was -75.4% (inactive); in assay [7], 10.9% (inactive); in assay [8], 99.1% (active). Further, the inhibition of aggregation in assay [2] was -11.5% (inactive). Besides, the values for the nuclei count in assay [2] and in assay [3] were 105% and 107%, respectively. The fluorescence slope in assay [4] is -0.276 (inactive). In addition, the NADPH fluorescence slope in assay [5] was -6.8e-05 (inactive). The slope in assay [6] was 0.00459 (inactive).

In the case of `Cc1cc(C)cc(OCC(=O)NC2=NCCS2)c1`, in assay [1], the cell count came to 311. Moreover, the inhibition is -11.8% (inactive) in assay [1], -76% (inactive) in assay [3], -3.94% (inactive) in assay [7] and -24% (inactive) in assay [8]. For the same molecule, the inhibition of aggregation in assay [2] is 2.3% (inactive). In addition, the nuclei count in assay [2] was 165%; in assay [3] it was 115%. Further, the fluorescence slope in assay [4] was -0.573 (inactive). The NADPH fluorescence slope in assay [5] was 1.2e-05 (inactive). In assay [6], the slope was 0.00659 (inactive).

With `O=C(Nc1ccncc1)c1cccc(F)c1`, the cell count in assay [1] stood at 559. The inhibition in assay [1] is -6.9% (inactive); in assay [3], -13.5% (inactive); in assay [7], 12.9% (inactive); in assay [8], 13.8% (inactive). In addition, in assay [2], the inhibition of aggregation was -1.2% (inactive). Moreover, the nuclei count in assay [2] worked out at 95.4%; in assay [3] it was 68.8%. In addition, the fluorescence slope in assay [4] was -0.375 (inactive). Also, the NADPH fluorescence slope in assay [5] is -4.9e-05 (inactive). Moreover, in assay [6], the slope was 0.00567 (inactive).

`Nn1c(SCC(=O)Nc2ccc(Oc3ccccc3)cc2)nnc1C1CC1`: the cell count in assay [1] came out at 331. Also, the inhibition in assay [1] was -12.3% (inactive); in assay [3], -57.3% (inactive); in assay [7], -8.58% (inactive); in assay [8], -16% (inactive). Moreover, the inhibition of aggregation in assay [2] is 17.5% (inactive). Further, the nuclei count in assay [2] came out at 91.2%; in assay [3], 132%. For the same molecule, the fluorescence slope in assay [4] was -0.378 (inactive). In assay [5], the NADPH fluorescence slope was 1.7e-05 (inactive). Also, in assay [6], the slope is 0.00645 (inactive).

Consider `COC(=O)c1ccccc1NC(=O)c1ccc(COc2ccccc2)o1`, for which the cell count in assay [1] was 845. In addition, the inhibition in assay [1] was -8.3% (inactive); in assay [3], -19.3% (inactive); in assay [7], -25.9% (inactive); in assay [8], -60.3% (inactive). Besides, the inhibition of aggregation in assay [2] is 6.6% (inactive). Also, the nuclei count in assay [2] came to 113%; in assay [3], 114%. Besides, the fluorescence slope in assay [4] is -0.63 (inactive). The NADPH fluorescence slope in assay [5] is -3.5e-05 (inactive). Besides, the slope in assay [6] was 0.00572 (inactive).

For the molecule `CCOc1cc(NC(=O)c2ccco2)c(OCC)cc1NC(=O)CCc1ccc(OC)cc1`, the cell count in assay [1] came out at 630. Further, the inhibition in assay [1] is -0.7% (inactive); in assay [3] it was 23.6% (inactive); in assay [7], -0.546% (inactive); in assay [8], -4.67% (inactive). In assay [2], the inhibition of aggregation was -13.7% (inactive). Also, the nuclei count in assay [2] turned out to be 109%; in assay [3], 102%. The fluorescence slope in assay [4] was -0.513 (inactive). Moreover, the NADPH fluorescence slope in assay [5] is -6.7e-06 (inactive). For the same molecule, in assay [6], the slope is 0.00426 (inactive).

With `COCCOC(=O)/C=C1/NC(=O)CS1`, the cell count in assay [1] turned out to be 669. The inhibition was 5.3% (inactive) in assay [1], 45.1% (inactive) in assay [3], 15.1% (inactive) in assay [7] and 21.6% (inactive) in assay [8]. Also, the inhibition of aggregation in assay [2] is 9.1% (inactive). The figures for the nuclei count in assay [2] and in assay [3] were 100% and 98.3%, respectively. Moreover, the fluorescence slope in assay [4] was -0.606 (inactive). In addition, the NADPH fluorescence slope in assay [5] is -1.8e-05 (inactive). For the same molecule, the slope in assay [6] was 0.00397 (inactive).

Turning to `Nc1nnn(Cc2ccccc2)n1`, in assay [1], the cell count was 885. The inhibition in assay [1] is 8.7% (inactive); in assay [3] it was -20.6% (inactive); in assay [7] it was 0.136% (inactive); in assay [8], 99.3% (active). Further, the inhibition of aggregation in assay [2] is 5.4% (inactive). Further, the nuclei count in assay [2] and in assay [3] was 114% each time. For the same molecule, the fluorescence slope in assay [4] was -0.566 (inactive). Also, the NADPH fluorescence slope in assay [5] is -2.4e-05 (inactive). Also, in assay [6], the slope is 0.00494 (inactive).

For `CCOc1ccc(-c2c(C#N)c(N)nc3c2c(=O)n(C)c(=O)n3C)cc1OC`, the cell count in assay [1] stood at 702. The inhibition was -1.1% (inactive) in assay [1], -7.5% (inactive) in assay [3], 14.3% (inactive) in assay [7] and 16.4% (inactive) in assay [8]. In addition, the inhibition of aggregation in assay [2] was 7.8% (inactive). The nuclei count in assay [2] is 108%; in assay [3], 103%. In addition, the fluorescence slope in assay [4] is -0.486 (inactive). Besides, the NADPH fluorescence slope in assay [5] is -5.7e-05 (inactive). Also, the slope in assay [6] was 0.00459 (inactive).

Take `Nc1nc2n(n1)C(c1cccc(Br)c1)CC(c1ccccc1)N2` (stereo not given): the cell count in assay [1] was 645. Moreover, the inhibition was 13.8% (inactive) in assay [1], -39.6% (inactive) in assay [3], 13.2% (inactive) in assay [7] and 37% (inactive) in assay [8]. Moreover, the inhibition of aggregation in assay [2] is -26.4% (inactive). Besides, the nuclei count in assay [2] turned out to be 114%; in assay [3] it was 111%. Further, the fluorescence slope in assay [4] was -0.59 (inactive). Besides, in assay [5], the NADPH fluorescence slope is 9.1e-06 (inactive). In addition, in assay [6], the slope was 0.00794 (inactive).

As for `CCOc1cc(C(=O)Nc2ccon2)cc(OCC)c1OCC`, the cell count in assay [1] was determined as 795. Besides, the inhibition is 0.3% (inactive) in assay [1], -35.9% (inactive) in assay [3], 17.9% (inactive) in assay [7] and 15.6% (inactive) in assay [8]. In addition, the inhibition of aggregation in assay [2] was -40.4% (inactive). Moreover, the nuclei count in assay [2] came out at 104%; in assay [3], 108%. Also, the fluorescence slope in assay [4] was -0.387 (inactive). For the same molecule, the NADPH fluorescence slope in assay [5] is 1.3e-05 (inactive). In addition, in assay [6], the slope was 0.00341 (inactive).

In the case of `Cc1cc(C(=O)NCCCN2CCN(C3CCCCC3)CC2)n(-c2ccccc2)n1`, in assay [1], the cell count was 685. The inhibition in assay [1] is -2.2% (inactive); in assay [3], -70.3% (inactive); in assay [7] it was -18.1% (inactive); in assay [8], 17.8% (inactive). Moreover, the inhibition of aggregation in assay [2] was -2.4% (inactive). Further, the nuclei count was 101% in assay [2] and 114% in assay [3]. Besides, the fluorescence slope in assay [4] was -0.588 (inactive). For the same molecule, the NADPH fluorescence slope in assay [5] is -2.7e-05 (inactive). Further, in assay [6], the slope was 0.00679 (inactive).

In the case of `CC(C)(C)n1nnnc1CN1CCN(C2CCCC2)CC1`, the cell count in assay [1] turned out to be 798. The inhibition in assay [1] is -8.1% (inactive); in assay [3] it was -52.3% (inactive); in assay [7] it was -0.428% (inactive); in assay [8] it was 21.3% (inactive). For the same molecule, the inhibition of aggregation in assay [2] is 9.7% (inactive). For the same molecule, the nuclei count was determined as 136% in assay [2] and 107% in assay [3]. Also, the fluorescence slope in assay [4] is -0.472 (inactive). In addition, the NADPH fluorescence slope in assay [5] was -4.3e-05 (inactive). In addition, the slope in assay [6] is 0.00587 (inactive).

With `O=C(Cc1cccs1)Nc1nnc(CCc2ccccc2)s1`, the cell count in assay [1] turned out to be 382. Moreover, the inhibition in assay [1] was 1.5% (inactive); in assay [3], -152% (inactive); in assay [7], 9.85% (inactive); in assay [8] it was 31.2% (inactive). The inhibition of aggregation in assay [2] was 15.6% (inactive). The values for the nuclei count in assay [2] and in assay [3] were 110% and 117%, respectively. For the same molecule, the fluorescence slope in assay [4] was -0.437 (inactive). Moreover, the NADPH fluorescence slope in assay [5] is -5.5e-05 (inactive). Moreover, the slope in assay [6] was 0.00318 (inactive).

`CCOc1ccccc1OCCCCN1CCCC1`: the cell count in assay [1] turned out to be 608. The inhibition in assay [1] is 10.2% (inactive); in assay [3], -99% (inactive); in assay [7] it was 7.96% (inactive); in assay [8] it was 35.8% (inactive). Further, the inhibition of aggregation in assay [2] was 15.7% (inactive). Besides, the nuclei count in assay [2] was found to be 100%; in assay [3], 122%. Moreover, the fluorescence slope in assay [4] is -0.47 (inactive). In assay [5], the NADPH fluorescence slope is -5.2e-06 (inactive). Besides, the slope in assay [6] is 0.00972 (active).
